Out of some 1,100 compounds screened, about 390 (35%) were called active. Roughly 30% stayed inconclusive and do not appear here. Calls follow the shape of the dose curve; as a rule, active = well fitted inhibition curve with a large enough effect; inconclusive = small, poorly fitted or top-dose-only effect; inactive = flat fitted curve, though single readings scatter. The list shows a part of the results. Entries that show only a call come without a potency.
Potency is read from the fitted curve at half-maximal effect.

This assay has as its target Luciferin 4-monooxygenase (Photinus pyralis) (UniProt P08659). Briefly: qHTS of Nrf2 Activators: Hit Validation in Secondary FLuc Assay. Also: nearly all actives have a fitted effect of over 65% in size. The conditions noted are these: firefly luciferase inhibition counter-screen, luminescence; series mostly up to 57.5 µM. In outline: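 Counter-screen on purified firefly luciferase with ATP and D-luciferin at Km concentrations; compounds flagged if they inhibit the enzyme, indicating possible reporter stabilization rather than ARE activation.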
(In qHTS, concentration-response curves come from the screen itself.)
Take `O=C(CSc1nccc(-c2cccs2)n1)Nc1cccc(Cl)c1`: the Potency result was “inactive”.
In the case of `O=C(NNC(=O)c1sccc1-n1cccc1)c1cccc(Cl)c1` it was “inactive”; in that of `Cc1ccc2ccc(C3C(=O)c4ccccc4C3=O)nc2c1`, 0.269 µM (active); in that of `Cn1c(=O)c(C(=O)NNC(=O)c2ccccc2F)c(O)c2ccccc21`, “inactive”.
In the case of `Cc1nc(/N=C(\N)NC(=O)c2ccccc2)nc2ccccc12` it was 3.79 µM (active); in that of `FC(F)(F)c1cc(-c2ccco2)nc(NCc2ccco2)n1`, “inactive”; in that of `Cc1ccnc(SCC(=O)c2ccc(Br)cc2)c1C#N`, 6.01 µM (active).
With `O=C1C2C3C=CC(C4CC34)C2C(=O)N1/N=C/c1ccc([N+](=O)[O-])o1` (centres undefined), the Potency result was “inactive”.
For `CCn1c(NC(=O)c2ccccc2)nc2ccccc21` the value was 9.53 µM (active).
In the case of `N#Cc1c(-c2ccco2)cc(-c2ccc(F)cc2)nc1N` it was 5.36 µM (active); in that of `CC1CN(C(=O)/C=C/c2ccc([N+](=O)[O-])s2)CC(C)O1` (centres undefined), “inactive”.
For `C/C(=N\Nc1ccc2nncn2n1)c1ccc(Cl)s1` the value was “inactive”.
Take `Cc1ccc([N+](=O)[O-])cc1NC(=S)NC(=O)c1ccco1`: the Potency entry is “inactive”.
In the case of `O=C(N/N=C/c1cn[nH]c1-c1ccccc1)c1ccco1` it was “inactive”; in that of `Nc1ccc2c(c1)Cc1c(F)cccc1-2`, 7.57 µM (active).
For `O=S1(=O)C=C(Sc2nc3cc(Cl)ccc3o2)c2ccccc21` the value was 0.849 µM (active); for `Cc1cc(Br)cn2c(Cc3ccccc3)c(-c3ccco3)nc12`, 9.53 µM (active).
For `COc1ccccc1C(=O)NCc1nc2cccnc2n1Cc1ccc(F)cc1` the value was “inactive”.
Take `Cc1csc(NC(=O)/C=C/c2ccco2)n1`: the Potency was 3.01 µM (active).
In the case of `O=[N+]([O-])c1ccc(/C=N/N=C/c2ccc([N+](=O)[O-])o2)o1` it was “inactive”.
For `COc1ccccc1NC(=O)c1cc(Cl)nc2ccccc12` the value was “inactive”; for `COc1cc2c(cc1Cl)/C(=C\CCN(C)C)c1ccccc1S2`, “inactive”.
In the case of `O=C(/C=C/c1ccc(-c2ccccc2[N+](=O)[O-])o1)c1ccc(Br)cc1` it was 6.01 µM (active); in that of `Cn1c(/C=C/c2cccc(Br)c2)nc2ccccc2c1=O`, 10.7 µM (active).
With `Oc1ccccc1Nc1nc2ccccc2n2nnnc12`, the Potency was 10.7 µM (active).
With `Cc1cccc(NC(=O)C2CC(=O)N/C(=N/N=C/c3ccco3)S2)c1` (centres undefined), the Potency entry is “inactive”.
Take `CCN(CC)c1ccc2c(c1)oc(=O)c1c(Cl)cc(=O)oc12`: the Potency is 6.01 µM (active).
As for `O=[N+]([O-])c1cccc2ccc(/C=C/c3ccc(F)cc3)nc12`, the Potency was 2.39 µM (active).
For the molecule `Cc1nnc2n1N=CC=C(c1ccccc1)S2`, the Potency result was “inactive”.
For `Nc1c(Cl)c(Cl)nc(C(=O)N/N=C/c2ccco2)c1Cl` the value was “inactive”; for `O=[N+]([O-])c1cccc(/C=C/c2ccccn2)c1`, 10.7 µM (active); for `O=C(Nc1ccc(F)cc1)c1sccc1SCc1cccc(C(F)(F)F)c1`, “inactive”.
Regarding `CNc1ccc(-c2nc(-c3ccco3)no2)cc1[N+](=O)[O-]`, the Potency is 0.0849 µM (active).
For `Cc1ccc(O)c(NC(=O)c2cc([N+](=O)[O-])ccc2Cl)c1` the value was “inactive”.

Source of the values: PubChem BioAssay AID651597 (National Center for Advancing Translational Sciences (NCATS), 2012).
